According to PubChem BioAssay (Tox21):
Results filed as inconclusive are left out. A call without a number means that no potency is given here. Activity calls are given as the source filed them. Unless noted, the call rests on the fitted dose curve.

test system: not listed separately; test: qHTS assay to identify small molecule agonists of the AP-1 signaling pathway (AID 1159526); conditions: ME-180 (cervical carcinoma) AP-1-bla reporter, beta-lactamase FRET ratio, 5 h; series mostly up to 76.8 µM; further: potency means the concentration at half of the fitted maximal effect

Structure (SMILES) | Potency | activation
COc1cc2nc(N(C)CCCNC(=O)C3CCCO3)nc(N)c2cc1OC (configuration not stated) | inactive | 
CCCCC(CC)COC(=O)CCCCCCCCC(=O)OCC(CC)CCCC (configuration not stated) | inactive | 
CN(C)C(=O)NC1(c2ccccc2)CCN(CC[C@@]2(c3ccc(F)c(F)c3)CN(C(=O)c3ccccc3)CCO2)CC1 | inactive | 
O=[N+]([O-])c1ccc(NCCO)c(OCCO)c1 | inactive | 
COc1ccc2cccc(CCNC(C)=O)c2c1 | inactive | 
O=C(NCC1CN(c2ccc(N3CCOCC3=O)cc2)C(=O)O1)c1ccc(Cl)s1 (configuration not stated) | inactive | 
CC1=CC=C(C(C)C)CC1 | inactive | 
CC(=O)c1cccc([N+](=O)[O-])c1 | inactive | 
C=CCOC(=O)CCC1CCCCC1 | inactive | 
CC(=O)[O][Al] | inactive | 
COc1ccc(C)cc1[N+](=O)[O-] | inactive | 
COCC(C)OC(C)=O (configuration not stated) | inactive | 
CCOc1ccc(N=Nc2ccc(/C=C/c3ccc(N=Nc4ccc(OCC)cc4)cc3S(=O)(=O)O)c(S(=O)(=O)O)c2)cc1 | inactive | 
CC(C)Cc1ccc(C(C)C(=O)OCc2ccccn2)cc1 (configuration not stated) | inactive | 
CCOc1ccc(O)cc1 | inactive | 
O=C(O)c1ccco1 | inactive | 
CC[N+](C)(CC)CCOC(=O)C(O)(c1ccccc1)C1CCCCC1 (configuration not stated) | inactive | 
CCCCC1=NC2(CCCC2)C(=O)N1Cc1ccc(-c2ccccc2-c2nn[nH]n2)cc1 | inactive | 

Structure (SMILES) | Potency | activation
Cc1ccc(C(C)OC(=O)C2(C)CCC(C(=O)O)C2(C)C)cc1 (configuration not stated) | inactive | 
Cc1c(N)cccc1[N+](=O)[O-] | inactive | 
COc1cc2nc(Cl)nc(N)c2cc1OC | inactive | 
Nc1ccccc1S(=O)(=O)c1ccccc1 | inactive | 
CCCCC(CC)COC(=O)COc1ccc(Cl)cc1Cl (configuration not stated) | inactive | 
Cn1c(=O)cc(Oc2ccc(F)cc2F)c2cnc(NCC(C)(C)O)nc21 | inactive | 
O=C(O)c1ccccc1Cl | inactive | 
O=C(O)CNCC(=O)O |  | -4.84% [at 6.97 µM] (inactive)
C/C(=C(\CCOP(=O)(O)O)SC(=O)c1ccccc1)N(C=O)Cc1cnc(C)nc1N |  | -6.29% [at 6.97 µM] (inactive)
CC(C)(COC(=O)c1ccccc1)COC(=O)c1ccccc1 | inactive | 
OC(C#CCN1CCCC1)(c1ccccc1)c1ccccc1 | 16.9 µM (active) | 
C=C(C)C(=O)OCC | inactive | 
OCCN1CCN(CCCN2c3ccccc3C=Cc3ccccc32)CC1 | inactive | 
ClCCOCCOCCCl | inactive | 
CC(CSC(=O)c1ccccc1)C(=O)N1C[C@@H](Sc2ccccc2)C[C@H]1C(=O)O (some centres not stated) |  | 17.2% [at 15.8 µM] (inactive)
Nc1c(CC(=O)O)cccc1C(=O)c1ccc(Br)cc1 | inactive | 
O=C(O)c1nc(Cl)c(Cl)c(Cl)c1Cl | inactive | 

target: Retinoic acid receptor RXR-alpha (Homo sapiens) (UniProt P19793); test: qHTS assay to identify small molecule agonists of the RXR signaling pathway (AID 1159527); conditions: HEK293T RXRa-UAS-bla, beta-lactamase ratio, 16 h; series mostly up to 76.8 µM; further: nearly all actives have a fitted effect of over 35% in size
Method in brief: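 Cells plated at 2,000/well, rested 5 hr at 37 C, pin-dosed with DMSO compound solutions, incubated 16 hr, then loaded with B/G FRET substrate for 2 hr at RT before dual-emission fluorescence reading.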

Retinoic acid receptor RXR-alpha (Homo sapiens), sequence (P19793 whole entry, looked up): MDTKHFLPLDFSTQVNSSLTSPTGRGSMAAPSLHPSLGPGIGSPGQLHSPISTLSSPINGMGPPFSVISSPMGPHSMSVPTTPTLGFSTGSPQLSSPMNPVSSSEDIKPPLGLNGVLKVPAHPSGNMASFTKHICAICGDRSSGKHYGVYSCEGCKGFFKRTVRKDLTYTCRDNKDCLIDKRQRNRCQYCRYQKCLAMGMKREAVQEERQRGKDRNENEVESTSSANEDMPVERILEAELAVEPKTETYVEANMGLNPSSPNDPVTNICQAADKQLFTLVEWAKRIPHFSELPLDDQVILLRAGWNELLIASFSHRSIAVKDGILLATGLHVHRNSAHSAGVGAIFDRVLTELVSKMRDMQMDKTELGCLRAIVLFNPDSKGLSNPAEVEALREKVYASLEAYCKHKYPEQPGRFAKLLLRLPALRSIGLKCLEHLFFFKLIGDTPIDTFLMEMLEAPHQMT

Structure (SMILES) | Potency | activation
COc1cc2nc(N(C)CCCNC(=O)C3CCCO3)nc(N)c2cc1OC (configuration not stated) | inactive | 
O=C(NCC1CN(c2ccc(N3CCOCC3=O)cc2)C(=O)O1)c1ccc(Cl)s1 (configuration not stated) | inactive | 
CC1=CC=C(C(C)C)CC1 | inactive | 
COc1ccc(C)cc1[N+](=O)[O-] | inactive | 
COCC(C)OC(C)=O (configuration not stated) | inactive | 
CC[N+](C)(CC)CCOC(=O)C(O)(c1ccccc1)C1CCCCC1 (configuration not stated) | inactive | 
COc1cc2nc(Cl)nc(N)c2cc1OC | inactive | 
CCCCC(CC)COC(=O)COc1ccc(Cl)cc1Cl (configuration not stated) | inactive | 
O=C(O)c1ccccc1Cl | inactive | 
O=C(O)CNCC(=O)O |  | 1.94% [at 6.98 µM] (inactive)
C/C(=C(\CCOP(=O)(O)O)SC(=O)c1ccccc1)N(C=O)Cc1cnc(C)nc1N |  | 7.58% [at 6.98 µM] (inactive)
OC(C#CCN1CCCC1)(c1ccccc1)c1ccccc1 | inactive | 
OCCN1CCN(CCCN2c3ccccc3C=Cc3ccccc32)CC1 | inactive | 
ClCCOCCOCCCl | inactive | 
CC(CSC(=O)c1ccccc1)C(=O)N1C[C@@H](Sc2ccccc2)C[C@H]1C(=O)O (some centres not stated) |  | -12.9% [at 15.8 µM] (inactive)

test system: not listed separately; test: qHTS assay to identify small molecule agonists of the RXR signaling pathway - cell viability counter screen (AID 1159529; active means well fitted cell-killing curve with a large enough effect in the repeat runs; further: nearly all actives have a fitted effect of over 50% in size; further: potency means the concentration at half of the fitted maximal effect); conditions: RXR-alpha-bla HEK293T viability, CellTiter-Glo, 16 h; series mostly up to 76.8 µM
Method in brief: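 Steps: seed RXR-alpha-UAS-bla HEK 293T cells in assay medium containing 2% charcoal-stripped FBS; incubate 5 hr; add compounds in DMSO; incubate 16 hr at 37 C; after the bla read, add CellTiter-Glo and read luminescence at 30 min.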

Structure (SMILES) | Potency
CCCCC(CC)COC(=O)CCCCCCCCC(=O)OCC(CC)CCCC (configuration not stated) | inactive
CN(C)C(=O)NC1(c2ccccc2)CCN(CC[C@@]2(c3ccc(F)c(F)c3)CN(C(=O)c3ccccc3)CCO2)CC1 | 45.5 µM (active)
O=[N+]([O-])c1ccc(NCCO)c(OCCO)c1 | inactive
COc1ccc2cccc(CCNC(C)=O)c2c1 | inactive
CC1=CC=C(C(C)C)CC1 | inactive
CC(=O)c1cccc([N+](=O)[O-])c1 | inactive
C=CCOC(=O)CCC1CCCCC1 | inactive
CC(=O)[O][Al] | inactive
COc1ccc(C)cc1[N+](=O)[O-] | inactive
COCC(C)OC(C)=O (configuration not stated) | inactive
CCOc1ccc(N=Nc2ccc(/C=C/c3ccc(N=Nc4ccc(OCC)cc4)cc3S(=O)(=O)O)c(S(=O)(=O)O)c2)cc1 | inactive
CC(C)Cc1ccc(C(C)C(=O)OCc2ccccn2)cc1 (configuration not stated) | inactive
CCOc1ccc(O)cc1 | inactive
O=C(O)c1ccco1 | inactive
CCCCC1=NC2(CCCC2)C(=O)N1Cc1ccc(-c2ccccc2-c2nn[nH]n2)cc1 | inactive
Cc1ccc(C(C)OC(=O)C2(C)CCC(C(=O)O)C2(C)C)cc1 (configuration not stated) | inactive
Cc1c(N)cccc1[N+](=O)[O-] | inactive
COc1cc2nc(Cl)nc(N)c2cc1OC | inactive
Nc1ccccc1S(=O)(=O)c1ccccc1 | inactive
CCCCC(CC)COC(=O)COc1ccc(Cl)cc1Cl (configuration not stated) | inactive
Cn1c(=O)cc(Oc2ccc(F)cc2F)c2cnc(NCC(C)(C)O)nc21 | inactive
CC(C)(COC(=O)c1ccccc1)COC(=O)c1ccccc1 | inactive
OC(C#CCN1CCCC1)(c1ccccc1)c1ccccc1 | inactive
C=C(C)C(=O)OCC | inactive
ClCCOCCOCCCl | inactive
Nc1c(CC(=O)O)cccc1C(=O)c1ccc(Br)cc1 | inactive
O=C(O)c1nc(Cl)c(Cl)c(Cl)c1Cl | inactive
